NIH3T3 tox – Cytotoxic Profiling in NIH 3T3 Cell Line of Diverse Libraries Using Quantitative High-Throughput Screening. NIH 3T3 viability, CellTiter-Glo ATP luminescence, 48-72 h. Potency, µM (doses to about 96.7 µM), hits mostly inhibitors. 4.3% of 94,000 active. AID 1345082, 2018; note: nearly all actives have a fitted effect of over 55% in size
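NIH 3T3 cells at 400 cells/well received 23 nL of compound by pintool and were incubated 48 or 72 h at 37 °C. Viability was read as ATP-coupled CellTiter-Glo luminescence.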
HEK cytotox – Cytotoxic Profiling in HEK 293 Cell Line of Diverse Libraries Using Quantitative High-Throughput Screening; HEK 293 viability, ATP luminescence (CellTiter-Glo), 48-72 h; Potency, µM (titrated, usually from 115 µM), most hits filed as inhibitors; 6.6% of 94,000 active; note: nearly all actives have a fitted effect of over 60% in size
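HEK 293 seeded at 250 cells/well receive compound via pintool. After 48 or 72 hr at 37 degree Celsius, 5% CO2 and 95% humidity, CellTiter-Glo is dispensed and luminescence read following 10 min at room temperature.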
hNpr1 antagonist – Natriuretic polypeptide receptor (hNpr1) antagonism - Primary qHTS. Atrial natriuretic peptide receptor 1 (Homo sapiens), P16066. HEK293 hNpr1 GloSensor cGMP, ANP-stimulated luminescence. Potency, µM (titrated, usually from 46.3 µM), usual class: inhibitors. 1.6% of 76,000 active; calls by dose curve; note: nearly all actives have a fitted effect of over 60% in size
Target sequence (P16066 whole entry, looked up): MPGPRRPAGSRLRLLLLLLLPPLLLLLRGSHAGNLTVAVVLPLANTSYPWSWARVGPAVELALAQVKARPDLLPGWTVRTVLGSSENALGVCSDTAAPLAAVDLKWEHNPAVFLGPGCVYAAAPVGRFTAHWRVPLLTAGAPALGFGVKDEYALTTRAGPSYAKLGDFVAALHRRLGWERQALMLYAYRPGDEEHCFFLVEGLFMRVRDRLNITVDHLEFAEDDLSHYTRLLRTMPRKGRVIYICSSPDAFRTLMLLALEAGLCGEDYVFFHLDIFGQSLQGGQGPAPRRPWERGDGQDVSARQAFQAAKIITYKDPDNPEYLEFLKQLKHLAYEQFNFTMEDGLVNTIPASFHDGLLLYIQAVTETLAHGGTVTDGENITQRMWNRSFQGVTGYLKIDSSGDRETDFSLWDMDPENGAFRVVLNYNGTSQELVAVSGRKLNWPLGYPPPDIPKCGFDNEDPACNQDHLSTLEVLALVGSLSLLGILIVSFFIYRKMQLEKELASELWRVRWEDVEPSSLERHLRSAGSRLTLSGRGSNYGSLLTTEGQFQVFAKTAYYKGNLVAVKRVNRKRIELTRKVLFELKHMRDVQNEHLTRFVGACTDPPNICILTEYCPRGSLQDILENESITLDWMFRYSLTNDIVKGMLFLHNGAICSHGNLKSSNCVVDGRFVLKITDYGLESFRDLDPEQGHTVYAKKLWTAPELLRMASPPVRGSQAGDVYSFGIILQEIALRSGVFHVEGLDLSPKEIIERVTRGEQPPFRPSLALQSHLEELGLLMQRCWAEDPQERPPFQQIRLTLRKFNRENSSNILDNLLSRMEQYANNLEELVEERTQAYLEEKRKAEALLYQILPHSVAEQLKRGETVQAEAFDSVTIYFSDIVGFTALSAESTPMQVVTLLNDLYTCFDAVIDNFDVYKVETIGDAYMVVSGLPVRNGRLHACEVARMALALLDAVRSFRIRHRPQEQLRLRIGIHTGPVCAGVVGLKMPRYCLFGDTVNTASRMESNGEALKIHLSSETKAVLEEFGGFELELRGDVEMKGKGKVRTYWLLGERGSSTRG
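HEK293 cells stably expressing human Npr1 and cGMP GloSensor pGS-40F, loaded 2 h with 2% GloSensor reagent, given compound 30 min at room temperature. Luminescence read before and 20 min after 0.1 nM hNppA.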
SNCA expr inh – Primary qHTS assay for inhibitors of alpha-synuclein gene (SNCA) expression | HEK-293 SNCA-luciferase knock-in, luminescence, 24 h | AID 1671194, 2021 | 0.17% of 140,000 active | Potency, µM (highest dose often 57.2 µM), actives largely listed as inhibitors; note: nearly all actives have a fitted effect of over 45% in size
FLuc inh – Firefly luciferase inhibition profiling of diverse chemical library using quantitative high-throughput screening. Luciferin 4-monooxygenase (Photinus pyralis), P08659. purified P. pyralis luciferase, luminescence, biochemical. Potency, µM (doses to about 115 µM), usual class: inhibitors. 2.5% of 76,000 active. AID 1347043, 2019; note: nearly all actives have a fitted effect of over 65% in size
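Cell-free enzyme assay, 10nM P. pyralis luciferase, luciferin and ATP each at 10uM. Inhibition profiled over a 6-point titration, read as luminescence.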
HEK293 viab – GF-AFC viability counterscreen for inhibitors of alpha-synuclein gene (SNCA) expression; HEK-293-SNCA-luc viability, GF-AFC fluorescence, 24 h; Potency, µM (series often up to 57.1 µM), hits mostly cytotoxic; 0.12% of 150,000 active; note: nearly all actives have a fitted effect of over 30% in size
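HEK-293-SNCA-luc cells (1500/well) plated 24 h, then exposed 24 h to a dilution series; GF-AFC added 30 min at 37C, fluorescence 405/540 nm; normalised to medium-only and DMSO wells, Hill fit.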
NPR1 antag cnf – Natriuretic polypeptide receptor (hNpr1) antagonism - Confirmation; shares compounds with hNpr1 antagonist; HEK293 hNpr1 cGMP GloSensor luminescence, ANP-stimulated; Potency, µM (top dose mostly 57.6 µM), usual class: inhibitors; 76% of 1,400 active; calls by dose curve; note: nearly all actives have a fitted effect of over 70% in size
NPR2 antag – Natriuretic polypeptide receptor (hNpr2) antagonism - Subtype selectivity assay; Potency, µM (series often up to 57.6 µM), hits mostly inhibitors; HEK293 hNpr2 GloSensor cGMP luminescence, CNP-stimulated; AID 1347046, 2019; shares compounds with hNpr1 antagonist; 67% of 1,400 active; calls by dose curve; note: nearly all actives have a fitted effect of over 70% in size
FLuc inh counter – Natriuretic polypeptide receptor (hNpr1) antagonism - Confirmation firefly luciferase (FLuc) inhibition counterscreen | shares compounds with hNpr1 antagonist | purified FLuc enzyme, luminescence, Km substrate | Potency, µM (top dose mostly 57.6 µM), most hits filed as inhibitors | 0.7% of 1,400 active | AID 1347047, 2019
GloSensor cGMP – Natriuretic polypeptide receptor (hNpr1) antagonism - Counterscreen GloSensor control cell line. shares compounds with hNpr1 antagonist. HEK293 GloSensor cGMP, SNP-stimulated, luminescence. Potency, µM (titrated, usually from 57.6 µM), usual class: inhibitors. 69% of 1,400 active; calls by dose curve; note: nearly all actives have a fitted effect of over 70% in size
Each line names hits and unclear results; the compound was inactive in the other large screens (follow-up assays come after a bar, where shown). In the library only some 7.4% were active in any assay of this set; here they are far more common. Unless noted, calls come from the whole dose curve; as a rule, active = well fitted curve in the direction sought with a large enough effect; inconclusive = small, poorly fitted or top-dose-only effect, or another doubt; inactive = no such curve, though single readings can be large; an effect the other way counts as inactive or inconclusive.

O=C(C1CCCC1)N1CCN(c2nc3ncccc3o2)CC1	none
COc1ccc(C2Cn3nnc(C(=O)NC4CCCCCCC4)c3CO2)cc1 (stereo not given)	NIH3T3 tox inconclusive, HEK cytotox inconclusive, hNpr1 antagonist inconclusive | NPR1 antag cnf inconclusive | NPR2 antag inconclusive | FLuc inh counter inactive | GloSensor cGMP 19.3µM
COc1cc2ncnc(N3CC4CCC(C3)N4CC(F)(F)F)c2cc1OC	NIH3T3 tox inconclusive (no result: hNpr1 antagonist, FLuc inh)
COc1ccc(Nc2cnc3ccc(-c4ccccc4OC)nn23)cc1OC	NIH3T3 tox inconclusive, HEK cytotox inconclusive, hNpr1 antagonist 28.2µM | NPR1 antag cnf 25µM | NPR2 antag 25µM | FLuc inh counter inconclusive | GloSensor cGMP 22.2µM
O=C(NCc1ccc(F)cc1)c1nc2sccn2c1-c1ccc(F)cc1	NIH3T3 tox inconclusive, HEK cytotox inconclusive (no result: hNpr1 antagonist, FLuc inh)
CN1CC(=O)N(C2CCNC2)Cc2c1ncnc2N1CCC(N2CCCCC2)CC1 (stereo not given)	none (no result: hNpr1 antagonist, FLuc inh)
COc1ccc(C(=O)Nc2ccc(-c3noc([C@@H]4CCCN4Cc4ccc(F)cc4)n3)cn2)cc1	NIH3T3 tox inconclusive, HEK cytotox inconclusive, hNpr1 antagonist 11µM | NPR1 antag cnf 14µM | NPR2 antag 17µM | FLuc inh counter inactive | GloSensor cGMP 12µM
COc1ccccc1N1CCN([C@@H]2[C@H](O)[C@H](CO)O[C@@H]2CN(Cc2ccc(F)cc2)Cc2ccc(F)cc2)CC1	NIH3T3 tox 31.6µM, HEK cytotox 28.2µM, hNpr1 antagonist inconclusive, SNCA expr inh inconclusive, HEK293 viab inconclusive | NPR1 antag cnf inconclusive | NPR2 antag 13.7µM | FLuc inh counter inactive | GloSensor cGMP inactive
CCCCN(C)C(=O)CC1CCN(c2ccnc(OC)n2)CC1	NIH3T3 tox inconclusive, HEK cytotox inconclusive, hNpr1 antagonist 11µM, HEK293 viab inconclusive | NPR1 antag cnf 17µM | NPR2 antag 15µM | FLuc inh counter inactive | GloSensor cGMP 11µM
COc1ccc(CC2CCOC3(CCN(S(=O)(=O)c4c(C)nn(C)c4C)CC3)C2)cc1 (stereo not given)	NIH3T3 tox inconclusive, HEK cytotox inconclusive (no result: hNpr1 antagonist, FLuc inh)
O=C1N(Cc2ccccc2)CCOC12CCN(Cc1cccc(F)c1)CC2	HEK cytotox inconclusive
Cc1nc(N2CCC(C(=O)NC3CCCCCC3)CC2)cc(C(F)(F)F)n1	HEK cytotox inconclusive, hNpr1 antagonist inconclusive | NPR1 antag cnf 13.7µM | NPR2 antag 12.2µM | FLuc inh counter inactive | GloSensor cGMP 9.68µM
O=C(NNc1ccccc1)c1ccncc1	none (no result: NIH3T3 tox, HEK cytotox, hNpr1 antagonist, SNCA expr inh, FLuc inh)
COc1ccc(C2Cn3cnc(C(=O)N4CCC(C(=O)NCCC5=CCCCC5)CC4)c3CO2)cc1 (stereo not given)	none
CCn1cc(CN(C)C(=O)c2ccc3c(c2)C(O)CCCCCN3C)c(C)n1 (stereo not given)	NIH3T3 tox inconclusive, HEK cytotox inconclusive, hNpr1 antagonist inconclusive
O=C(c1ccc(-c2ncc3cnc(-c4cccc(F)c4)cn23)cc1)N1CCc2cccnc21	NIH3T3 tox 31.6µM, HEK cytotox 10µM, hNpr1 antagonist 17.8µM, SNCA expr inh 28.2µM, HEK293 viab 25.1µM | NPR1 antag cnf 14µM | NPR2 antag 14µM | FLuc inh counter inactive | GloSensor cGMP 17.7µM
COc1ccc(Cl)cc1[C@@]1(F)C(=O)Nc2cc(C(F)(F)F)ccc21	none (no result: NIH3T3 tox, HEK cytotox, hNpr1 antagonist, SNCA expr inh, FLuc inh)
Cc1ccc(C)c(-c2cc3c(=O)n(CCNC(=O)c4ccccc4F)ccn3n2)c1	NIH3T3 tox inconclusive, HEK cytotox inconclusive, SNCA expr inh inconclusive
O=C1N(C2CCN(Cc3ccc(C(F)(F)F)cc3)CC2)Cc2cccn21	HEK cytotox inconclusive (no result: hNpr1 antagonist, FLuc inh) | NPR1 antag cnf 15.3µM | NPR2 antag 17.2µM | FLuc inh counter inactive | GloSensor cGMP 12.2µM
O=C(Cc1c[nH]c2ncc(-c3ccccc3)cc12)N1CCCC1	NIH3T3 tox inconclusive, HEK cytotox inconclusive, hNpr1 antagonist inconclusive | NPR1 antag cnf 28µM | NPR2 antag inconclusive | FLuc inh counter inconclusive | GloSensor cGMP inconclusive
O=C(NCc1nnc2ccc(-c3ccc(Cl)cc3)nn12)c1cc(F)ccc1F	none
COc1ccc(C2Cn3nnc(C(=O)N4CCN(C(=O)Cc5ccc(F)cc5)CC4)c3CO2)cc1 (stereo not given)	HEK cytotox inconclusive, hNpr1 antagonist 8.9µM, SNCA expr inh inconclusive | NPR1 antag cnf 14µM | NPR2 antag 15µM | FLuc inh counter inactive | GloSensor cGMP 14µM
CCCCOc1ccc(C(=O)N2CCC[C@H]2c2nc(-c3ccc(OC)cc3)no2)cc1	NIH3T3 tox inconclusive, HEK cytotox 25µM, hNpr1 antagonist inconclusive | NPR1 antag cnf inconclusive | NPR2 antag inactive | FLuc inh counter inactive | GloSensor cGMP inconclusive
CC1=C[C@@H](CN2CCN(C)CC2)[C@H](C(C)C)C[C@H]1Cc1nnc(C)o1	HEK cytotox inconclusive
COc1cccc(CN2CCCC(C(=O)NCc3ccccc3)CCNC(=O)CC2)c1 (stereo not given)	HEK293 viab inconclusive

Screening results deposited in PubChem by National Center for Advancing Translational Sciences (NCATS).
